Molecules are shown by their SMILES. About 83,000 compounds went through this panel and 20% of them were active in at least one assay; those are over-represented in the sample as a whole.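 Each cell line was grown in a 96-well plate and treated with one concentration of compound for 48 hours. Values below 10 were considered active.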 Values without a mark were called inactive. Activity calls are given as the source filed them.

For the assay, the system named is SNB-19 CNS. As to the kind of experiment: NCI-60 one-dose screen, 48 h (100 = growth as untreated, 0 = no growth, -100 = all killed). The following applies: 10 µM unless noted. On the procedure: Growth inhibition of the SNB-19 human tumor cell line is measured as a screen for anti-cancer activity. Cells are grown in 96 well plates and exposed to the test compound for 48 hours. Compounds are tested at a single concentration, which is 10^-5 M for most compounds. The reported endpoint is percent growth (GI% or GIPRCNT), where numbers from 0 - 100% represent growth inhibition, and numbers from -100% - 0 represent cell death. For example, a value of 40 represents 60% growth inhibition. A value of 0 means no net growth occurred over the course of the experiment. A value of -40 indicates 40% of cells at the beginning of the experiment died by the end of the experiment. A value of -100 means all cells are dead at the end of the experiment.
NCI-60 Human Tumor Cell Lines Screen was performed using the standard one-dose NCI protocol, which is described in more detail at https://dtp.cancer.gov/discovery_development/nci-60/default.htm.
Compounds with GIPRCNT values below 10 were considered active. Activity score was based on GIPRCNT using the following formula: […]
Score is 0 for GIPRCNT values of 100 or above, 50 for GIPRCNT values of 0, and 100 for GIPRCNT values of -100.
For `COc1cc(-c2nc3sccn3c2-c2ccnc(NCCNS(=O)(=O)c3ccccc3)n2)ccc1F`, the growth was 67.6%.

On to `Cc1csc(Nc2nc(-c3ccccn3)nc(C(Cl)(Cl)Cl)n2)n1`, for which the growth was 80.9%.

For the compound `COc1ccc2c(c1)N(CCO)C1=C(C(=O)OC1)C2c1cccc(F)c1` (stereo not given), the growth was 27.8%.

As for `CN1CCc2nc3sc(C(N)=O)c(N)c3c(-c3cccs3)c2C1`, the growth is 37.9%.

Regarding `CCCCCN1C(=O)/C(=c2\sc3n(c2=O)C2C(NN=3)N(CC)C(=O)N2CC)c2ccccc21` (stereo not given), the growth is -1.3% (active).

For the compound `Cc1cc(C(=O)Nc2ncc(Cc3cccc(C(F)(F)F)c3)s2)c2ccccc2n1`, the growth was 44.7%.

With `OB1OCc2cc(/C=C/c3cccc(C(F)(F)F)c3)ccc21`, the growth is 20.8%.

With `CC(=O)c1c(C)nc2ccccc2c1/C=C/c1ccc(F)cc1`, the growth was 93%.

As to `CCn1cc(C(=O)O)c(=O)c2cc(F)c(N3CCN(CC(=O)Nc4ccc(S(=O)(=O)Nc5nccc(C)n5)cc4)C(C)C3)c(F)c21` (stereo not given), the growth is 98.7%.

On to `O=C(N(c1ccccc1)c1ccccc1)n1cc(I)c2nc(Cl)nc(Cl)c21`, for which the growth was 46.8%.

As to `Cc1ccc(Nc2cc(N)nc(N)n2)cc1Cl`, the growth is 104%.

Take `Cn1ccc(=O)c(C(=O)Nc2nsc3ccc([N+](=O)[O-])cc23)c1`: the growth is 91.3%.

In the case of `N#Cc1ccc2c(c1)C(=O)c1c-2n(CCCN)c(=O)c2cc([N+](=O)[O-])ccc12`, the growth is -85.1% (active).

Consider `S=c1sc2c(Cl)nc(-c3cccnc3)nc2n1-c1ccccc1`, for which the growth is 25.2%.

`CCC(=O)Oc1ccc(-c2ccccc2)cc1Br`: the growth was 112%.

Take `CC(=O)O[C@H]1CC2CCC3C(CC[C@@]4(C)C3C[C@H]([N+]3(C)CCCCC3)[C@@H]4OC(C)=O)[C@@]2(C)C[C@@H]1N1CCCCC1` (stereo not given in full): the growth was 100%.

As to `COc1ccc(C/C(C)=C(\c2ccc(Cl)cc2)c2ccc(OCCN3CCCCC3)cc2)cc1`, the growth is 93.5%.

Consider `CC(=O)c1c(C)nc(SCC(=O)Nc2cccc(O)c2)n1-c1ccc(Cl)cc1`, for which the growth is 92%.

For `CCc1ncnc2c1ccn2C(C)c1ccc(OC)c(F)c1` (stereo not given), the growth was 53.2%.

For `O=S(=O)(Nc1cc(F)cc(Cl)c1)c1ccc(-c2cnc(C3CC3)o2)cc1`, the growth was 30.4%.

On to `COC(=O)[C@]1(C)CCC[C@]2(C)[C@H]3C[C@H]4C(C(C)C)=C[C@]3(CC[C@H]21)[C@@H]1C(=O)CC[C@H](OCCC#N)[C@@H]14`, for which the growth is 89.6%.

For `COC(=O)Nc1nc2ccc(S(=O)c3ccccc3)cc2[nH]1` (stereo not given), the growth is 74.9%.

For `COc1cc2c(cc1OCCCN1CCN(CCCOc3cc4c(cc3OC)C(=O)N3CCC[C@H]3C=N4)CC1)C=CC(C)(C)O2`, the growth is -94.6% (active).

In the case of `O=c1[nH]c(Cc2nc3ccccc3s2)nc2cc(Br)ccc12`, the growth was 82.2%.

As for `O=C(Nc1ccc(Oc2cccc(Cl)c2)c(Cl)c1)c1cnccn1`, the growth is 33.5%.

Take `COc1ccc(/C=C/C(=O)c2ccc(Nc3ccnc4cc(Cl)ccc34)cc2)cc1`: the growth is 87.1%.

`Nc1ncnc2c1C(c1ccccc1)c1ccc3ccccc3c1O2` (stereo not given): the growth was 80.7%.

Take `O=S(=O)(Nc1ccc(Cl)c(C(F)(F)F)c1)c1ccc(-c2cnc(C3CC3)o2)cc1`: the growth is 18.3%.

As for `COc1ccc(F)cc1/C=C/C(=O)/C=C(/C=C/c1cc(F)ccc1OC)OB(F)F`, the growth was 72.4%.

In the case of `COc1cc(OCc2cccc(Br)c2C)cc(OC)c1C=O`, the growth was 91.8%.

Consider `O=S(=O)(Nc1ccc(F)cc1F)c1ccc(-c2cnc(C3CC3)o2)cc1`, for which the growth is 46.5%.

With `Cc1ccc(-c2nc(N3CCCNCC3)c3oc(-c4ccccc4)nc3n2)cc1`, the growth was 8.75% (active).

`Cc1ccc(C[P+](c2ccccc2)(c2ccccc2)c2ccccc2)cc1`: the growth is 19.9%.

Consider `O=c1c2cccc3c(N4CCCC4)ccc(c32)c2nc3ccccc3n12`, for which the growth was 76%.

For `CC(C)=CCCC(C)c1ccc(C)c2c1OCN(CCCCCO)C2` (stereo not given), the growth is 88.8%.

With `Nc1c(C(=O)Nc2ccncc2)sc2nc3c(cc12)C(O)CCC3` (stereo not given), the growth is 95.4%.

As to `Cc1cccc(/C=C2\CN(C(=O)OC(C)(C)C)C/C(=C\c3cccc(C)c3)C2=O)c1`, the growth is 95.9%.

With `O=c1scc(-c2ccc(C(F)(F)F)cc2)s1`, the growth was 91.8%.

With `COC(=O)c1c(C)nc(C)c2c1C(=O)C(Br)=C(NCc1ccccc1)C2=O`, the growth is 41.7%.

Turning to `CCCC/C(CC)=N\NS(=O)(=O)c1ccc([N+](=O)[O-])cc1`, the growth is 95.2%.
